Assay outcomes: PubChem, National Center for Advancing Translational Sciences (NCATS)
NPSR antagonist: qHTS Assay for Antagonists of the Neuropeptide S Receptor: cAMP Signal Transduction. Q6W5P4. CHO-NPSR cells, cAMP TR-FRET, antagonist mode. Potency, µM (titrated, usually from 38.3 µM), for the others: at the top dose activity change, negative = inhibition, hits mostly inhibitors. 220,000 tested, 1% active; note: potency is the fitted concentration of half-maximal effect; nearly all actives have a fitted effect of over 50% in size
Target sequence (Q6W5P4 whole entry, looked up): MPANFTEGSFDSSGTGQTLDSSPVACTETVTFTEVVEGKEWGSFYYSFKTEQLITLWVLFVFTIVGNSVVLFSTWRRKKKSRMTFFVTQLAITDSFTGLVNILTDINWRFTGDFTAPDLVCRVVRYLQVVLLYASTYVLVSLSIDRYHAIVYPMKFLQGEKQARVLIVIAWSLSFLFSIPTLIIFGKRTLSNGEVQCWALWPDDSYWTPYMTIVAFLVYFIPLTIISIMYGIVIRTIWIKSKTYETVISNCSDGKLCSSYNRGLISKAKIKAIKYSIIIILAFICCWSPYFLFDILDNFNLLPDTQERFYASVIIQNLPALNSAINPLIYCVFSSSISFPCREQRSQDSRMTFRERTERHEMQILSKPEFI
IMPase inh: qHTS Assay for Identifying the Cell-Membrane Permeable IMPase Inhibitors | Inositol monophosphatase 1 (Rattus norvegicus), P97697 | CHO-M1 cells, IP1 accumulation, HTRF TR-FRET ratio | inhibition (IP1 accumulation), % at 46.1 µM | 120,000 tested, under 10 active | AID 901, 2007; active = well fitted curve in the direction sought with a large enough effect in the signal ratio, not every such curve was filed as active; inconclusive = small, poorly fitted or top-dose-only effect, or a change in a side signal; inactive = no such curve, though single readings can be large or run the other way; the % refers to the signal ratio;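 note: cells stimulated with carbachol in lithium chloride buffer; plate controls were DMSO basal wells for no effect and reference inhibitor wells for full effect; higher means more IMPase inhibition seen as more IP1 and lower FRET ratio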
Target sequence (P97697 whole entry, looked up): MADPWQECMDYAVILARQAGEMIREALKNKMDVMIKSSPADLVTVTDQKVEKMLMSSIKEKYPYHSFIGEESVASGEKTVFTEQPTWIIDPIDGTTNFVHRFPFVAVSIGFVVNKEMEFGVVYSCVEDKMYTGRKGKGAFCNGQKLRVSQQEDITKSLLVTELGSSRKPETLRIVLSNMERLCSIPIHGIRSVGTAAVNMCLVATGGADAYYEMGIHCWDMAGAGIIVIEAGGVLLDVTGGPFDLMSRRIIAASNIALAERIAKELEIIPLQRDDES
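Elevated IP1 in lysates lowers TR-FRET signal (665/620 ratio and 620 channel reported). Cells were CHO-M1, given carbachol (50 uM as added) plus 50mM LiCl, pH 7.4, 30 min, 37C; compounds titrated up to 46 uM; AC50 by Hill equation.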
IMPase Li cell: qHTS Assay for Identifying the Cell-Membrane Permeable IMPase Inhibitors: Potentiation with Lithium. Potency, µM (titrated, usually from 59.4 µM), for inactives: top-dose activity, negative = IMPase inhibition, hits mostly inhibitors. 210,000 tested, 0.35% active. CHO-M1 cells, IP1 TR-FRET (IP-One), carbachol + lithium;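 note: IP1 builds up when IMPase is blocked and the TR-FRET signal falls; potency is the fitted concentration of half-maximal effect; plate controls were basal vehicle for no effect and high inhibitor control for full effect; nearly all actives have a fitted effect of over 50% in size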
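CHO cells stably expressing M1 receptor (2000/well, cultured 16–30 h) treated 30 min at 37C with compound plus low lithium. Cytosolic IP1 by TR-FRET (665/620 ratio and 620 channel) after 10 min lysis; AC50 by Hill fit.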
HPGD inh: qHTS Assay for Inhibitors of HPGD (15-Hydroxyprostaglandin Dehydrogenase) | purified HPGD, NADH fluorescence kinetic, PGE2 substrate | Potency, µM, for inactives: top-dose activity change, negative = inhibition, hits mostly inhibitors | 150,000 tested, 4.3% active | AID 894, 2007; active = well fitted inhibition curve with a large enough effect, not every such curve was filed as active; inconclusive = small, poorly fitted or top-dose-only effect, or another doubt; inactive = no such curve, though single readings can be large or run the other way; note: potency is the fitted concentration of half-maximal effect
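NADH formation kinetics: reaction with 30 uM PGE2 and 1 mM NAD+ (final), 20 nM enzyme, Tris-HCl pH 8 with Tween 20, after 15 min compound preincubation at room temperature. Fluorescence change, last versus first of five reads.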
ALDH1A1 block: qHTS Assay for Inhibitors of Aldehyde Dehydrogenase 1 (ALDH1A1); Purified ALDH1A1, NADH fluorescence, propionaldehyde substrate; AID 1030, 2008; 220,000 tested, 7.3% active; Potency, µM (series often up to 75.3 µM), for the others: at the highest dose activity, negative = inhibition, most hits filed as inhibitors; active = well fitted inhibition curve with a large enough effect, not every such curve was filed as active; inconclusive = small, poorly fitted or top-dose-only effect, or another doubt; inactive = no such curve, though single readings can be large or run the other way;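 note: potency is the fitted concentration of half-maximal effect; plate controls were no enzyme wells and a reference inhibitor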
PNC assembly inh: High Content Assay for Compounds that inhibit the Assembly of the Perinucleolar Compartment; activity change (PNC), negative = inhibition, % at 10 µM; 140,000 tested, 3.1% active; PC3M PTB-GFP, PNC prevalence imaging, 16 h; hits give low values; AID 2417, 2010;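 active = readout at or below -70, meaning at least 70% loss of cells showing the perinucleolar compartment, a nuclear body marking cancer cells; inconclusive = readout between -30 and a set limit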;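 note: plate controls were DMSO wells for no effect and camptothecin positive control wells for full effect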
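PC3M cells stably expressing PTB-GFP, 750–1000 cells/well, treated 16 h at 37 °C with compound (23 nl of library stock), in duplicate. After paraformaldehyde fixation and Hoechst stain, imaged at 20x; PNC prevalence scored by image analysis.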
An asterisk follows results filed as active; ? = inconclusive; nt = no result shown; [ ] = remark or other dose. An excerpt weighted towards active compounds, which were near 11% of everything screened. Unless noted, calls come from the whole dose curve; as a rule, active = well fitted curve in the direction sought with a large enough effect; inconclusive = small, poorly fitted or top-dose-only effect, or another doubt; inactive = no such curve, though single readings can be large; an effect the other way counts as inactive or inconclusive. Unless noted, % is set by controls: 0 for no effect and ±100 for the full control effect.

SMILES	NPSR antagonist	IMPase inh	IMPase Li cell	HPGD inh	ALDH1A1 block	PNC assembly inh
O=C(CN(CC1CCCO1)C(=O)CCC(=O)Nc1ccccn1)NCc1ccccc1 (stereo not given)	5%[46.1 µM]	-4	-1%	-16%	3%	-100*
Cc1cccc(Cn2cnc3c(nnn3Cc3ccccc3F)c2=O)c1	-1%[46.1 µM]	?	13%[38.3 µM]	16µM*	-8%	7
CCOC(=O)c1cc(C#N)c(SCC(=O)c2cc(C#N)c(SC)nc2C)[nH]c1=O	-15%[46.1 µM]	-8	-3%[38.3 µM]	1.4µM*	1.3µM*	25
COc1ccc(O)c(/C=N/Nc2nc3ccccc3[nH]2)c1	-18%	nt	8%	nt	5%	nt
COc1ccc2c(C)cc(SCc3c(C)noc3C)nc2c1	-34%[46.1 µM]	3	13%[38.3 µM]	?	?	-111*
O=C(OCC(=O)N1CCc2ccccc21)c1ccc[nH]c1=O	6%	nt	-1%	nt	-15%	nt
CCC(=O)N1c2ccc(S(=O)(=O)N(CCO)Cc3ccccc3)cc2CC1C (stereo not given)	-5%[46.1 µM]	5	0%[38.3 µM]	?	-2%	17
Cc1cc(SCC(=O)Nc2cccc(S(=O)(=O)NC3=NCCCCC3)c2)c(C)cc1Br	-19%	nt	10%	-7%	?	?
O=[N+]([O-])c1cc(Cl)ccc1N1CCCC1	-5%	nt	-5%	nt	?	nt
CCO[C@H]1OC(C(=O)NCc2nc3ccccc3[nH]2)=C[C@@H](c2csc3ccccc23)[C@@H]1CCCO	-39%	nt	12%	nt	-8%	nt
CCC(=O)Nc1c2c(nn1-c1ccc(F)cc1)CS(=O)C2 (stereo not given)	-1%[46.1 µM]	5	-4%[38.3 µM]	-1%	18%	-7
Cc1cc(C)nc(SCNC(=O)c2ccc(Cl)cc2)n1	1%[46.1 µM]	0	11%[38.3 µM]	28µM*	4%	-18
Cn1c(=O)c2c(nc(CN3CCN(CCO)CC3)n2CCc2ccccc2)n(C)c1=O	-3%	nt	-7%	nt	28µM*	nt
Cc1ccc(C)c(OCCCC(=O)Nc2ccccc2C(N)=O)c1	-24%	nt	2%	nt	24µM*	nt
O=C1CSC(c2nn(-c3ccccc3)cc2-c2cc3ccccc3oc2=O)N1Cc1ccco1 (stereo not given)	-18%[46.1 µM]	7	-12%[38.3 µM]	?	?	134
COC(=O)c1cc(C)sc1NC(=O)C1C2C=CC(CC2)C1C(=O)O (stereo not given)	-34%	nt	10µM*	-9%	-3%	?
COc1ccc(NS(=O)(=O)c2ccc3oc(SC4CCOC4=O)nc3c2)cc1 (stereo not given)	6%[46.1 µM]	10	59%[38.3 µM]	32µM*	0.56µM*	14
Cc1ccsc1-c1n[nH]c(=S)n1CC(C)C	-1%	nt	-9%	-18%	25µM*	?
Cc1ccc(NC(=O)C2(c3ccc([N+](=O)[O-])cc3)CCCC2)cc1	?	3	nt	nt	4%	79
O=C(CCCOc1ccccc1)Nc1ccncc1	-6%[46.1 µM]	9	34%[38.3 µM]	-4%	3%	-23
Cc1ccc(/C=N/N2CCN(Cc3ccc(Cl)cc3)CC2)o1	-17%[46.1 µM]	13	-6%[38.3 µM]	-35%	7.9µM*	-24
O=C(c1ccc2c(c1)OCO2)[C@@H]1[C@@H]2C(=O)N(C3CCCCC3)C(=O)[C@@H]2C2c3ccccc3C=CN21 (stereo not given in full)	?	5	7%[38.3 µM]	-14%	3.5µM*	-1
CC1CN(C(=O)COC(=O)c2cccs2)CC(C)O1 (stereo not given)	-8%[46.1 µM]	2	-1%[38.3 µM]	-3%	4%	-4
COCC(=O)Nc1cc(OC)ccc1OC	?	-4	13%[38.3 µM]	-1%	-7%	-8
O=C(CC1C(=O)NCCN1C(=O)Nc1ccccc1)Nc1cccc(Cl)c1 (stereo not given)	0%	nt	5%	nt	-9%	nt
SMILES	NPSR antagonist	IMPase inh	IMPase Li cell	HPGD inh	ALDH1A1 block	PNC assembly inh
CCOc1cccc(/C=N/Nc2nc(N3CCCC3)nc(N3CCCC3)n2)c1O	-5%	nt	nt	nt	nt	nt
CCC(C)c1ccccc1NC(=O)COC(=O)c1ccc(C)c(NC(=O)c2ccco2)c1 (stereo not given)	?	12	0%[38.3 µM]	?	40µM*	?
CCOc1ccc2[nH]c(=O)c(CN(Cc3ccco3)C(=O)c3cccc(F)c3)cc2c1	27%[46.1 µM]	16	?	?	?	15
O=C(O)CCc1ccc(-c2cccs2)n1-c1ccc(C(=O)O)cc1	3%[46.1 µM]	-9	-11%[38.3 µM]	-11%	13µM*	-4
Cc1cccc2cc(CN(CC3CCCO3)C(=O)NC3CCCCC3)c(=O)[nH]c12 (stereo not given)	-14%[46.1 µM]	2	5%[38.3 µM]	-24%	-7%	16
CCOC(=O)c1ccc(NC2OC(=O)c3ccccc32)cc1 (stereo not given)	-7%[46.1 µM]	2	3%	-3%	5%	-94*
O=C(CN1CCN(Cc2ccccc2)CC1)c1ccc(Br)cc1	-15%[46.1 µM]	5	-20%[38.3 µM]	-12%	2.5µM*	24
O=C(CSc1ncnc2sc3c(c12)CCCC3)c1ccco1	-26%[46.1 µM]	5	-6%[38.3 µM]	?	22µM*	?
CCN=C1S/C(=C\c2cc(OCC)c(O)cc2Br)C(=O)N1CC	-44%	nt	7%	-16%	0.89µM*	?
COCCCNc1nc(=S)[nH]c2cc(OC)c(OC)cc12	?	-3	-14%[38.3 µM]	14µM*	-8%	-7
COCCNC(=O)CSc1nc(-c2ccccc2)c(-c2ccccc2)o1	-20%[46.1 µM]	21	34%[38.3 µM]	?	?	18
COc1ccc(/C(N)=N/OC(=O)C2CCC(=O)N2S(=O)(=O)c2ccc(C)cc2)cc1 (stereo not given)	4%	nt	2%	-12%	-11%	-89*
COc1ccc(NC(=S)NCCCCCC(=O)C[N+](=O)[O-])cc1	-4%	nt	-7%	nt	2.5µM*	nt
CCOc1ccc(CCNC(=O)C2CCCN(C(=O)N(C)C)C2)cc1OCC (stereo not given)	-1%[46.1 µM]	-5	6%	-12%	8%	-100*
O=C(O)c1ccc(N/N=C/c2ccc(OC(=O)c3ccccc3Cl)cc2)cc1	-26%	nt	8%	25µM*	3%	?
COc1ccc(S(=O)(=O)N2CCC(C(=O)N3CCCCC3)CC2)cc1Cl	-11%[46.1 µM]	-2	27%[38.3 µM]	16µM*	1%	61
Cc1ccc(NN2C(=O)C=CC2=O)cc1	5%	-8	-1%	-5%	0%	-112*
CCCOCC1CC2(CC(C)(c3csc(N)n3)OC2=O)C(=O)O1 (stereo not given)	2%	0	0%	0%	2%	-119*
Cc1cc(-n2c(C)cc(C(=O)CSc3nnnn3-c3ccccc3)c2C)no1	-24%[46.1 µM]	6	5%[38.3 µM]	-12%	7.1µM*	-16
CCOC(=O)c1sc(NC(=O)CCN2CCC(C)CC2)c(C(=O)OCC)c1C	3%	nt	-5%	nt	2.5µM*	nt
CCOC(=O)C1(P(=O)(c2ccccc2)c2ccccc2)CCC1	-10%[46.1 µM]	2	22%[38.3 µM]	3%	10%	21
